Reference: PubChem BioAssay

Columns and labels:
[1] = tested on: Botulinum neurotoxin type F light chain protease (Clostridium botulinum); test: Clostridium botulinum type F light chain protease inhibitors, microsphere substrate cleavage, validation (AID 588459); conditions: multiplex microsphere protease substrate cleavage assay, flow cytometry; at 10 µM; hits give high values
[2] = molecular target: Botulinum neurotoxin type A (Clostridium botulinum) (UniProt P0DPI0); test: BoNT/A light chain protease inhibitors, biochemical, multiplex microsphere flow cytometry, validation set (AID 588460); conditions: at 10 µM, hits give high values
[3] = molecular target: Lethal factor (Bacillus anthracis) (UniProt P15917); test: Bacillus anthracis lethal factor inhibition, microsphere flow cytometry protease assay, validation at 10 µM (AID 588461); conditions: multiplex microsphere protease cleavage assay, hits give high values

Measured: inhibition

Botulinum neurotoxin type A (Clostridium botulinum), sequence (P0DPI0 whole entry, looked up): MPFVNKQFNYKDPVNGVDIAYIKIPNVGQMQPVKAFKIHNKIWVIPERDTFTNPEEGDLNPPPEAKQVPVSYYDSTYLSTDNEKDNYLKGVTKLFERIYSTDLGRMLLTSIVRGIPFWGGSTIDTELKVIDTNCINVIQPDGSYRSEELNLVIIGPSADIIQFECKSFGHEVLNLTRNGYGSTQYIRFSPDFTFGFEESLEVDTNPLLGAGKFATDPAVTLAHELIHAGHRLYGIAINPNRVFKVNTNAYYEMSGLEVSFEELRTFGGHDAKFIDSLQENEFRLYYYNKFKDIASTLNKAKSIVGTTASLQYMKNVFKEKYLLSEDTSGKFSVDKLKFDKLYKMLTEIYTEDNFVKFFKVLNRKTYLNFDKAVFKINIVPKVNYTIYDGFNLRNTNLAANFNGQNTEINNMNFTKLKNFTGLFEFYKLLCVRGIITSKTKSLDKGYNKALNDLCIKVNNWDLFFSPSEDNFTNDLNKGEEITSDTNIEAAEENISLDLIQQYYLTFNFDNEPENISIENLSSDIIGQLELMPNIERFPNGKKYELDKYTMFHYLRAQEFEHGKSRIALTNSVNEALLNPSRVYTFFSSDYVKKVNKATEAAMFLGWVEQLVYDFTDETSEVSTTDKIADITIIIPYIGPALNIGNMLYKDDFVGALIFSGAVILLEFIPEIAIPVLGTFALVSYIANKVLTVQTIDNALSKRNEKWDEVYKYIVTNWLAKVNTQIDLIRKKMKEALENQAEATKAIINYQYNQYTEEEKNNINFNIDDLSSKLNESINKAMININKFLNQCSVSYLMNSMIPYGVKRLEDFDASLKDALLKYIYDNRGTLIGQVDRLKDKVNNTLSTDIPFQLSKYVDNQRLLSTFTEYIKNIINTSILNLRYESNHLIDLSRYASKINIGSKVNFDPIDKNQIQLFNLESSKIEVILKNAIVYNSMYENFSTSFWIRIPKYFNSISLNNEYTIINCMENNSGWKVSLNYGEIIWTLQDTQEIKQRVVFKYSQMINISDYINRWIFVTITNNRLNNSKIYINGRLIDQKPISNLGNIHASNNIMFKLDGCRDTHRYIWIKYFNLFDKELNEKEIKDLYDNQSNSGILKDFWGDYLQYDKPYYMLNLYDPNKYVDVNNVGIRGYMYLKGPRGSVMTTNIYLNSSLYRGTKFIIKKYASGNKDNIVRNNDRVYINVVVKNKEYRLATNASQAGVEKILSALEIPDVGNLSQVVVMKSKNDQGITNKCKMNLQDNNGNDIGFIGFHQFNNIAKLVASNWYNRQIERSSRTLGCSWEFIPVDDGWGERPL
Lethal factor (Bacillus anthracis), sequence (P15917 whole entry, looked up): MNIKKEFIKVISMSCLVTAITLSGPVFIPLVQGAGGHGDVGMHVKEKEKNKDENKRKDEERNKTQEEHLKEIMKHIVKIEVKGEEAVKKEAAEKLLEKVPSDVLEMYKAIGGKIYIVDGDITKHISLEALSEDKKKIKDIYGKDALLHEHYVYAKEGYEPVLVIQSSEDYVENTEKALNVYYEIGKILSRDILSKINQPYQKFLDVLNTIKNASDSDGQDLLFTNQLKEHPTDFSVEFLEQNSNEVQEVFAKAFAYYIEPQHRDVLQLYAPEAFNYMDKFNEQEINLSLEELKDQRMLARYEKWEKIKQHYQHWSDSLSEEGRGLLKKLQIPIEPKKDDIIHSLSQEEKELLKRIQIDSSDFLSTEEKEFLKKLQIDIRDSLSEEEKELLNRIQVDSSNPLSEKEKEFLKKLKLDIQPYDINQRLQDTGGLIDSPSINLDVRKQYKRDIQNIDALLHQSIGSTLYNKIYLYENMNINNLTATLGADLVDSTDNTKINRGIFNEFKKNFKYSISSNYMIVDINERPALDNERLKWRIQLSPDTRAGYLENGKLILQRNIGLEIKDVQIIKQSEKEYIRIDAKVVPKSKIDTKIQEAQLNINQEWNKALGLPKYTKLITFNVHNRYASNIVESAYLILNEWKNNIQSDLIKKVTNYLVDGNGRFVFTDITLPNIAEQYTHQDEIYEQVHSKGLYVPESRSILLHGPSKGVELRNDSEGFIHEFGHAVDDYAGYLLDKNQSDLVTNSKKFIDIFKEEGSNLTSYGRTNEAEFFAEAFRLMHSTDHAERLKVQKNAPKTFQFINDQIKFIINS

O=c1ccc2ccccc2o1
inactive: [1] -3% | [2] -1.4% | [3] -1.4%

Cn1c(=O)oc2cc(S(=O)(=O)N3CCc4ccccc4C3)ccc21
inactive: [1] -0.9% | [2] -3% | [3] -3.5%

O=C(CNC(=O)OCc1ccccc1)NC1CCCCCC1
inactive: [1] -1% | [2] -1.8% | [3] -3.4%

Oc1ccc(Oc2ncc(Cl)cc2Cl)cc1
inactive: [1] 1.4% | [2] -0.7% | [3] -2.9%

C/C(=N\NC(=O)C1(C)CC1(Br)Br)c1ccc([N+](=O)[O-])cc1 (configuration not stated)
inactive: [1] 2.6% | [2] 0.4% | [3] -7.9%

CCOC(=O)C1CCCN(Cc2nc(Cc3cccc(F)c3)no2)C1 (configuration not stated)
inactive: [1] 0.1% | [2] -0.4% | [3] 0.6%

CC(C)C[C@H](NC(=O)[C@@H]1Cc2ccccc2CN1C(=O)OC(C)(C)C)C(=O)NCC1CCC(C(=O)O)CC1 (some centres not stated)
inactive: [1] 3% | [2] 0.3% | [3] -3.6%

Cc1oc2c(C)c3oc(=O)c4c(c3cc2c1C)CCCC4
inactive: [1] 0.8% | [2] -0.2% | [3] 1.3%

Cc1cn([C@H]2C=C[C@@H](CO)O2)c(=O)[nH]c1=O
inactive: [1] -1.8% | [2] -2.2% | [3] -0.8%

CSc1ccc(CN2CCN(CCC(C)C)C(CCO)C2)cc1 (configuration not stated)
inactive: [1] 2.2% | [2] 0.1% | [3] -3.3%

OCCC1CN(Cc2nc(-c3ccccc3)cs2)CCN1Cc1ccc(F)cc1 (configuration not stated)
inactive: [1] 3.5% | [2] 0.9% | [3] 8.5%

CC(=O)N(CCC(Cc1ccccc1)c1ccc2c(c1)OCO2)Cc1ccc(Cl)cc1 (configuration not stated)
inactive: [1] 3.5% | [2] 0.1% | [3] -1%

Cn1cc(CN2CCC(C(=O)N3CCCCC3)CC2)c(-c2ccccc2F)n1
inactive: [1] 4% | [2] 0.2% | [3] 4.5%

CC1COc2c(N3CCN(C)CC3)c(F)cc3c(=O)c(C(=O)O)cn1c23 (configuration not stated)
inactive: [1] -0.1% | [2] -0.3% | [3] 3.1%

CC(C)Cn1c(=S)[nH]c2cc(C(=O)O)ccc2c1=O
inactive: [1] -4.3% | [2] -0.4% | [3] -0.6%

COc1c(C=O)c(CCN(C)C(=O)c2ccc(F)cc2)cc2c1OCO2
inactive: [1] 3% | [2] -1.5% | [3] -4.4%

c1ccc2[nH]c(-c3cscn3)nc2c1
inactive: [1] 1.2% | [2] 0.1% | [3] -4%

COc1ccc(CN(CCC(c2ccc(F)cc2)C2CCOC(C)(C)C2)C(=O)c2ccco2)cc1 (configuration not stated)
inactive: [1] -2.6% | [2] -0.3% | [3] 1.6%

CC1(C)CC(=O)C(C(=O)CCCCC(=O)C2C(=O)CC(C)(C)CC2=O)C(=O)C1
inactive: [1] 1.2% | [2] 0.8% | [3] -5.7%

COc1ccc(CCN(C)CC(=O)Nc2cc(C)nc3ccccc23)cc1OC
inactive: [1] 0.4% | [2] 0.9% | [3] -1.4%

Cc1ccc2c(c1)OC(=O)CC2c1ccccc1 (configuration not stated)
inactive: [1] -4.2% | [2] -1.1% | [3] -4.4%

Cc1cc(C(C)(C)C)cc(C)c1CC1=NCCN1
inactive: [1] 1.3% | [2] 1.2% | [3] 1.8%

COc1ccc(/C=C2\CC/C(=C\c3ccc(OC)c(OC)c3)C2=O)cc1OC
inactive: [1] 1.7% | [2] 0.1% | [3] -5.9%

C1CCC(C(CC2CCCCN2)C2CCCCC2)CC1 (configuration not stated)
inactive: [1] -7.7% | [2] 0.4% | [3] -14.1%

O=C(/C=C/c1ccc2c(c1)OCO2)NCc1ccc(F)cc1
inactive: [1] -14.5% | [2] -2.4% | [3] -3.4%

OCC1CCN(Cc2cn(Cc3ccccc3)nc2-c2cc3ccccc3o2)CC1
inactive: [1] -0.4% | [2] -0.7% | [3] -0.9%

CCCC(=O)Nc1ccc(OCC(O)CNC(C)C)c(C(C)=O)c1 (configuration not stated)
inactive: [1] 2% | [2] 1.1% | [3] -26.9%

CCN(CC)C(=O)c1ccc(O)c(OC)c1
inactive: [1] -2.8% | [2] -0.4% | [3] -6.3%

CN(C)CCC=C1c2ccccc2CCc2ccccc21
inactive: [1] 1.3% | [2] 0.2% | [3] 0.7%
